Targets with a hit are over-represented here; the source holds about 7,900 in all. About 0.6% of all pairs of compound and target were hits.
What was measured:
Experiment in all cases: log2 fold change, soluble protein after heating vs DMSO (PISA); higher = thermal stabilisation; K562 cells, 10 uM, 30 min; active = over 0.2 and 3.5 SD of the protein, either way, in both replicates (recomputed)
bafetinib = compound: Cc1ccc(NC(=O)c2ccc(CN3CC[C@H](N(C)C)C3)c(C(F)(F)F)c2)cc1Nc1nccc(-c2cncnc2)n1 [bafetinib]
Procedure, shortened: (§1)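 K562 cells (2×10^6 cells/mL) were treated with 10 μM compound for 30 min, and aliquots were heated for 3 min over 48°C-58°C. Pooled aliquots were extracted in PBS with 0.5% NP-40 at 4°C, and the supernatant after 21,000xg for 90 min was measured by TMTpro 16plex LC-MS/MS with channel sums equalised. Reported thermal stability, relative to control samples and from duplicates, is a log2 fold change.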

[1] = compound: Cc1cccc(CC(=O)N2CCc3c2ccc(-c2cn(C)c4ncnc(N)c24)c3F)n1
Procedure, shortened: as §1

nilotinib = compound: Cc1cn(-c2cc(NC(=O)c3ccc(C)c(Nc4nccc(-c5cccnc5)n4)c3)cc(C(F)(F)F)c2)cn1 [nilotinib]
Procedure, shortened: as §1

[2] = compound: Cc1nc(Nc2n[nH]c3c2CN(C(=O)N[C@H](CN(C)C)c2ccccc2)C3(C)C)c2sccc2n1
Procedure, shortened: as §1

dasatinib = compound: Cc1nc(Nc2ncc(C(=O)Nc3c(C)cccc3Cl)s2)cc(N2CCN(CCO)CC2)n1 [dasatinib]
Procedure, shortened: as §1

[3] = compound: Cc1ncc(-c2ccnc(Nc3ccc(S(C)(=O)=O)cc3)n2)n1C(C)C
Procedure, shortened: as §1

[4] = compound: Cn1cc(-c2ccc3c(c2)CCN3C(=O)Cc2cccc(C(F)(F)F)c2)c2c(N)ncnc21
Procedure, shortened: as §1

[5] = compound: Cn1cc(-c2ccc3nnc(C(F)(F)c4ccc5ncccc5c4)n3n2)cn1
Procedure, shortened: as §1

tipifarnib = compound: Cn1cncc1[C@@](N)(c1ccc(Cl)cc1)c1ccc2c(c1)c(-c1cccc(Cl)c1)cc(=O)n2C [tipifarnib]
Procedure, shortened: as §1

mubritinib = compound: FC(F)(F)c1ccc(/C=C/c2nc(COc3ccc(CCCCn4ccnn4)cc3)co2)cc1 [mubritinib]
Procedure, shortened: as §1

[6] = compound: NC(=O)Nc1cc(-c2cccc(F)c2)sc1C(=O)N[C@H]1CCCNC1
Procedure, shortened: as §1

[7] = compound: NC(=O)c1cnc(N[C@@H]2CCCC[C@@H]2N)nc1Nc1cccc(-n2nccn2)c1
Procedure, shortened: as §1

[8] = compound: NC1(c2ccc(-c3nc4ccn5c(=O)[nH]nc5c4cc3-c3ccccc3)cc2)CCC1
Procedure, shortened: as §1

[9] = compound: NCC(=O)Nc1ccc(-n2nc(C(F)(F)F)cc2-c2ccc3c(ccc4ccccc43)c2)cc1
Procedure, shortened: as §1

entinostat = compound: Nc1ccccc1NC(=O)c1ccc(CNC(=O)OCc2cccnc2)cc1 [entinostat]
Procedure, shortened: as §1

vorinostat = compound: O=C(CCCCCCC(=O)Nc1ccccc1)NO [vorinostat]
Procedure, shortened: as §1

citarinostat = compound: O=C(CCCCCCNC(=O)c1cnc(N(c2ccccc2)c2ccccc2Cl)nc1)NO [citarinostat]
Procedure, shortened: as §1

silmitasertib = compound: O=C(O)c1ccc2c(c1)nc(Nc1cccc(Cl)c1)c1ccncc12 [silmitasertib]
Procedure, shortened: as §1

[10] = compound: O=C1NC(=O)C(c2cnc3ccccn23)=C1c1cn2c3c(cc(F)cc13)CN(C(=O)N1CCCCC1)CC2
Procedure, shortened: as §1

[11] = compound: c1cc(OCCN2CCCCC2)cc(-c2n[nH]c3ccc(-c4nnc[nH]4)cc23)c1
Procedure, shortened: as §1

Measured: log2 fold change

CDK9 isoform 2 (UniProt P50750)
inactive: bafetinib 0.039 | [1] 0.108 | nilotinib -0.045 | [2] -0.059 | dasatinib -0.011 | [3] 0.22 | [4] -0.091 | [5] -0.013 | tipifarnib 0.068 | mubritinib -0.067 | [6] -0.05 | [7] -0.038 | [8] -0.057 | [9] 0.22 | entinostat 0.005 | vorinostat 0.102 | citarinostat -0.002 | silmitasertib -0.015 | [10] 0.152 | [11] -0.084

COX15 (UniProt Q7KZN9)
inactive: bafetinib 0.09 | [1] -0.02 | nilotinib -0.013 | [2] 0.02 | dasatinib 0.078 | [3] -0.034 | [4] 0.008 | [5] -0.023 | tipifarnib 0.046 | mubritinib 0.038 | [6] 0.003 | [7] -0.009 | [8] -0.043 | [9] -0.013 | entinostat 0.004 | vorinostat -0.017 | citarinostat 0.048 | silmitasertib 0.022 | [10] 0.028 | [11] -0.064

C4orf33 (UniProt Q8N1A6)
Sequence of UniProt Q8N1A6 (Q8N1A6 whole entry, looked up): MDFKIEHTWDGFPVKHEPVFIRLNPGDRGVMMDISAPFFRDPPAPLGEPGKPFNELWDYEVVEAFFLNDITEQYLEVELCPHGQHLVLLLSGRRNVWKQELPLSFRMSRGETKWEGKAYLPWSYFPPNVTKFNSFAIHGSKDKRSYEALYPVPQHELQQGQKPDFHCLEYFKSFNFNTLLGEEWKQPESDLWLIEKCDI
inactive: bafetinib -0.143 | [1] 0.01 | nilotinib 0.03 | [2] -0.024 | dasatinib -0.002 | [3] -0.1 | [4] 0.056 | [5] 0.031 | tipifarnib -0.007 | mubritinib 0.054 | [6] 0.152 | [7] -0.003 | [8] -0.218 | [9] -0.061 | entinostat -0.156 | vorinostat -0.05 | citarinostat 0 | silmitasertib -0.126 | [10] 0.019 | [11] -0.063

CAMK2G isoform 6 (UniProt Q13555)
Sequence of UniProt Q13555 (Q13555 whole entry, looked up): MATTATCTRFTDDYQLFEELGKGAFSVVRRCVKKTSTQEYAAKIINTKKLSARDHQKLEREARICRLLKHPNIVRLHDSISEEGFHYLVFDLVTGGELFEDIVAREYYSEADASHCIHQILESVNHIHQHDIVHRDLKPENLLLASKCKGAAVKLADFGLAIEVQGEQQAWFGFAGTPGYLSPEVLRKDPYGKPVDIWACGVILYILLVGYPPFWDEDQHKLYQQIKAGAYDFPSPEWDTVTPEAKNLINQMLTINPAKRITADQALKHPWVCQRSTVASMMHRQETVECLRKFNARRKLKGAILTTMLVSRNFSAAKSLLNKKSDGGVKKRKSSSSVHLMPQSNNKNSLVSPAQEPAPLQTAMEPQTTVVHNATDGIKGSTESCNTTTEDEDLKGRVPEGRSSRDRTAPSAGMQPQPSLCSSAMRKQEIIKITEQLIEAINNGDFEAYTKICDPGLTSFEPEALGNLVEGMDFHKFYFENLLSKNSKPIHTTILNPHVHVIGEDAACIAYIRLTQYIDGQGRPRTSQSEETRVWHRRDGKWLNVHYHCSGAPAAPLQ
active: [2] 0.642
inactive: bafetinib 0.064 | [1] -0.148 | nilotinib 0.002 | dasatinib -0.11 | [3] 0.083 | [4] 0.01 | [5] -0.073 | tipifarnib -0.025 | mubritinib -0.008 | [6] -0.306 | [7] -0.033 | [8] 0.038 | [9] 0.057 | entinostat 0.119 | vorinostat 0.119 | citarinostat -0.02 | silmitasertib 0.158 | [10] 0.177 | [11] -0.053

CIT isoform 4 (UniProt O14578)
Sequence of UniProt O14578 (O14578 whole entry, looked up): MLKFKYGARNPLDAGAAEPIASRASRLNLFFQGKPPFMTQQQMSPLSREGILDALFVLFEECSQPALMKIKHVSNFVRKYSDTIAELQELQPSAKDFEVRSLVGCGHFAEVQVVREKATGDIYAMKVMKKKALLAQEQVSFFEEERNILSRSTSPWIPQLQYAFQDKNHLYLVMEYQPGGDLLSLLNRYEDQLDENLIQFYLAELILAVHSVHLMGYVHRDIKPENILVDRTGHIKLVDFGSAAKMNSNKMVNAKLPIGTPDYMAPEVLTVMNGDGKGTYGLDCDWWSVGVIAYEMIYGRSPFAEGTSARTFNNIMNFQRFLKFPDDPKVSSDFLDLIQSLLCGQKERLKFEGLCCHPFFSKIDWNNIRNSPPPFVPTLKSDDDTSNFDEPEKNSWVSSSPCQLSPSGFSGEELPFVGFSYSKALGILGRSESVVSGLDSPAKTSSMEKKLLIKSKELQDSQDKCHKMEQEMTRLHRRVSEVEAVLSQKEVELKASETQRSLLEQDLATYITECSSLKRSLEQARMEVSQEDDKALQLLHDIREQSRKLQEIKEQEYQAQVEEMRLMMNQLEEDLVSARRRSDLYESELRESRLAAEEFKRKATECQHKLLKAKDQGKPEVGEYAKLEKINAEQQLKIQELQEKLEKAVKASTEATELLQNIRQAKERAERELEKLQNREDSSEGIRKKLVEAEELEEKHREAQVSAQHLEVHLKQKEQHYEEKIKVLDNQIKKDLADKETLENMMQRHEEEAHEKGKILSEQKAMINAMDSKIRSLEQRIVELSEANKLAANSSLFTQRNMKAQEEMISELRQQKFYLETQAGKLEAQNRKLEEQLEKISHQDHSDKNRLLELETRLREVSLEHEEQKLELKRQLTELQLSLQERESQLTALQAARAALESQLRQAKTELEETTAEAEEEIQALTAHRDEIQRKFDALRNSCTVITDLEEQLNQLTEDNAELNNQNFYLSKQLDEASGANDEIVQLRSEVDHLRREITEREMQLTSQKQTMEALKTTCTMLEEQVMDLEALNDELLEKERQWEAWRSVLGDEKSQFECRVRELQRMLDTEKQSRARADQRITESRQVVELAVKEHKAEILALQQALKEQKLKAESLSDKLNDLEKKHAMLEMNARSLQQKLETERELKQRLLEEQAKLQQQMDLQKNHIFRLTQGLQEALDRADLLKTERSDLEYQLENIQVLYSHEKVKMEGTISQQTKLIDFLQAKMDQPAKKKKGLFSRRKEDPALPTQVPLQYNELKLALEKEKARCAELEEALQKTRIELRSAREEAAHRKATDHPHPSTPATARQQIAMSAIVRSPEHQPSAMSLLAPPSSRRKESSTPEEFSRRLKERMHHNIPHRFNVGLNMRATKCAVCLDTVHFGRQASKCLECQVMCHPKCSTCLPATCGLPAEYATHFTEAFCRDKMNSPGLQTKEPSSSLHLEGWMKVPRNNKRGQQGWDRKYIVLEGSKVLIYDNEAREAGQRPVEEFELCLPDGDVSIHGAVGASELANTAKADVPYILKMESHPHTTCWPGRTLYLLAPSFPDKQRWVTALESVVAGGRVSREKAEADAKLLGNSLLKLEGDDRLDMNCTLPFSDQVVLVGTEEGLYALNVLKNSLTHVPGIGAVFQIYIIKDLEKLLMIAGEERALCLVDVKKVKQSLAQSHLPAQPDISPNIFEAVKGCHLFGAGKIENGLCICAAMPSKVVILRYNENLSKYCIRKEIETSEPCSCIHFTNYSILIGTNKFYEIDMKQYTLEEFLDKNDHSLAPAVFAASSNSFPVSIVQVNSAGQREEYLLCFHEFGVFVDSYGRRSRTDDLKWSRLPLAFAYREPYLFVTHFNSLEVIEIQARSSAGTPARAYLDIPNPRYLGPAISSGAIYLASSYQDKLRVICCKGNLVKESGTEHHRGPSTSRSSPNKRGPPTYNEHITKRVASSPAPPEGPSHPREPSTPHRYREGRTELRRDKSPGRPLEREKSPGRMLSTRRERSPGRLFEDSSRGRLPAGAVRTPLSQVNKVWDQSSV
inactive: bafetinib -0.01 | [1] 0.07 | nilotinib -0.049 | [2] -0.065 | dasatinib -0.064 | [3] -0.03 | [4] 0.006 | [5] -0.075 | tipifarnib -0.009 | mubritinib 0.031 | [6] -0.072 | [7] -0.101 | [8] -0.108 | [9] 0 | entinostat 0.025 | vorinostat 0.041 | citarinostat -0.222 | silmitasertib 0.049 | [10] 0.049 | [11] 0.293

CDK16 isoform 2 (UniProt Q00536)
Sequence of UniProt Q00536 (Q00536 whole entry, looked up): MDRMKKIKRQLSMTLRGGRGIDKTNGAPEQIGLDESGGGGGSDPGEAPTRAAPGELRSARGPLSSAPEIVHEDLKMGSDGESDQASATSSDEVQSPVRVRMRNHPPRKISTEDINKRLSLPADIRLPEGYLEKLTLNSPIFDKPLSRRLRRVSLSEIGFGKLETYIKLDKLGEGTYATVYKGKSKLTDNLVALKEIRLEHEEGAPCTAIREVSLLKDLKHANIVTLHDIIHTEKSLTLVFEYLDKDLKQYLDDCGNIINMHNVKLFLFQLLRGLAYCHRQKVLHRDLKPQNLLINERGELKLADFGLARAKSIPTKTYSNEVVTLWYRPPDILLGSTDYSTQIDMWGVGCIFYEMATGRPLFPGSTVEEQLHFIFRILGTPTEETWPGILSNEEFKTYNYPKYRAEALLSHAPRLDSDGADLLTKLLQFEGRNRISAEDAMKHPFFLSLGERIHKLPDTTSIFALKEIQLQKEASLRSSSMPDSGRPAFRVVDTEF
inactive: bafetinib 0.038 | [1] -0.047 | nilotinib 0.013 | dasatinib 0 | [4] -0.014 | [5] 0.013 | tipifarnib -0.072 | mubritinib 0.035 | [6] -0.07 | [7] -0.091 | [8] -0.104 | [9] -0.061 | entinostat -0.041 | vorinostat -0.044 | citarinostat 0.061 | silmitasertib 0.201 | [11] -0.006
active: [2] 0.619 | [3] 0.679 | [10] 0.845

CHAF1A (UniProt Q13111)
Sequence of UniProt Q13111 (Q13111 whole entry, looked up): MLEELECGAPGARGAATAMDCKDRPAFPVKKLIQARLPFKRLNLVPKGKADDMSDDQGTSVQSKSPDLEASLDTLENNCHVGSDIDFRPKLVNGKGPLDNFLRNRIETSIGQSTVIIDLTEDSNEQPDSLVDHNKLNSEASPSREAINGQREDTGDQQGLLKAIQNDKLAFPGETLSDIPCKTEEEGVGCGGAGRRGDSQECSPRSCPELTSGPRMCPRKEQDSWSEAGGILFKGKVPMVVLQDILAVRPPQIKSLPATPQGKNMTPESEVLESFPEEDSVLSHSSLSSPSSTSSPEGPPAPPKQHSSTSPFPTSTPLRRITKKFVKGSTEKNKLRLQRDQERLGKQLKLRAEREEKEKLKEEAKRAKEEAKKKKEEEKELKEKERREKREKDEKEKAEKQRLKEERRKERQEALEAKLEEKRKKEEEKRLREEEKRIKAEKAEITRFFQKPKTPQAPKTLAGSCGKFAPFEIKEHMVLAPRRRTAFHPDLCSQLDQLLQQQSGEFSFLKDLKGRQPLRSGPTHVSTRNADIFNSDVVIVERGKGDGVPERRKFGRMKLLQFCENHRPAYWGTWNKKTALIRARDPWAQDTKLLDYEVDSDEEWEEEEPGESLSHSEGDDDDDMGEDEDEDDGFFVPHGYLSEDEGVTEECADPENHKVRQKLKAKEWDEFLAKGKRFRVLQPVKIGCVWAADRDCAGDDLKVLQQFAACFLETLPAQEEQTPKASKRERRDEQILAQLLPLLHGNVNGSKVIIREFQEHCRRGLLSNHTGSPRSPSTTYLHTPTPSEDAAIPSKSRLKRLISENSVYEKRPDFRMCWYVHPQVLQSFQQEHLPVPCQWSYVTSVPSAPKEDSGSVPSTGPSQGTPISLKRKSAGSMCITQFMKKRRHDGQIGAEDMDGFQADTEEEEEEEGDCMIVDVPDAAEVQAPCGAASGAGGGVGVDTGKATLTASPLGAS
inactive: bafetinib -0.154 | [1] -0.04 | nilotinib 0.053 | [2] 0.047 | dasatinib 0.016 | [3] -0.074 | [4] 0.006 | [5] 0.002 | tipifarnib 0.015 | mubritinib 0.034 | [6] 0.087 | [7] 0.046 | [8] 0.036 | entinostat -0.141 | vorinostat 0.121 | citarinostat 0.005 | silmitasertib -0.019 | [10] -0.167
active: [11] -0.439

CDK5RAP1 (UniProt Q96SZ6)
Sequence of UniProt Q96SZ6 (Q96SZ6 whole entry, looked up): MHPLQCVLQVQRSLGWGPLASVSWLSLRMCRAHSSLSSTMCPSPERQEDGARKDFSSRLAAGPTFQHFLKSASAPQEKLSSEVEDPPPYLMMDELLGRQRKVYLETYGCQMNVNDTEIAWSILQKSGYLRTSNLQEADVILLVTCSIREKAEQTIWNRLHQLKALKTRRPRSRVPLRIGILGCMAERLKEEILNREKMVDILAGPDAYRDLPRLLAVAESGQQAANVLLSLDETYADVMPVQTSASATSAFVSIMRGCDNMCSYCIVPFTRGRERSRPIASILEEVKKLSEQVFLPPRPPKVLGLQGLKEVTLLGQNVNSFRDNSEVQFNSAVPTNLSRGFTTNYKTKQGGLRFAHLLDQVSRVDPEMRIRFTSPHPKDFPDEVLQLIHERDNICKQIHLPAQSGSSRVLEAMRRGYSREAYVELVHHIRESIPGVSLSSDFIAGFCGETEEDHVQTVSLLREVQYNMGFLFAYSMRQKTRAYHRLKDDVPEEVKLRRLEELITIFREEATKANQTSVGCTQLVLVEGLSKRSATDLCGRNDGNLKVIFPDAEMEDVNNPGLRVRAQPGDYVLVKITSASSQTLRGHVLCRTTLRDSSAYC
inactive: bafetinib -0.052 | [1] -0.058 | nilotinib 0 | [2] -0.008 | dasatinib 0.175 | [3] -0.006 | [4] 0.044 | [5] 0.017 | tipifarnib 0.031 | mubritinib -0.03 | [6] -0.107 | [7] 0.047 | [8] -0.114 | [9] 0.199 | entinostat -0.008 | vorinostat -0.089 | citarinostat -0.055 | silmitasertib 0.06 | [10] -0.023 | [11] -0.031
